# The source made the active and inactive calls.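 The calls were made as follows: active = inhibition above 20% together with a positive visual image hit; inconclusive = visual image hit but inhibition not above 20%; inactive = no visual image hit.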
# Experiment: inhibitors of TNFa-induced NFkB p65 translocation, primary screen, imaging, HUVEC, MLSMR starter and 10KST1 sets (AID 438);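 also: compound added about 3h40 before a 20 min TNFalpha stimulation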;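 as to inhibition: signal is the nuclear over cytoplasmic p65 intensity ratio per well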
# Conditions: HUVEC TNFa-induced p65 nuclear translocation; cell count: measured here: nuclei count (cytotoxicity indicator), at 2.08 µM; inhibition: at 2 µM, stronger effect = higher value, 0% TNFa-plus-vehicle, 100% no-TNFa wells
SMILES,inhibition,cell count
CC1(C)CC(=O)c2sc(NS(C)(=O)=O)nc2C1,-10.5% (inactive),638
CSC1=NCCN1C(=O)c1ccc(S(=O)(=O)N2CCCC2)cc1,0.8% (inactive),611
CC12CN3CC(C)(CN(C1)C3c1ccc(Cl)cc1Cl)C2=O (stereo not given),-4.6% (inactive),849
CCOC(=O)c1ccc(NC(=O)CSC2=NC(=O)C(CC)C(=O)N2)cc1 (stereo not given),-20.1% (inactive),534
O=C(C1CCCN(S(=O)(=O)c2cccnc2)C1)N1CCn2c1nc1ccccc12 (stereo not given),-11.6% (inactive),639
COc1ccc(C)cc1NC(=O)CN(Cc1nnc(-c2ccc(Cl)cc2)o1)C1CCCC1,2.4% (inactive),392
Cc1occc1-c1nc(-c2ccncc2)no1,7.3% (inactive),706
Cn1c(=O)c2c(nc(SCC(=O)NCc3ccco3)n2C)n(C)c1=O,1.7% (inactive),616
CCCCP(=O)(CCCC)Cc1ccccc1O,-1.6% (inactive),363
CN(C)c1nc(N)nc(-c2nc3ccccc3s2)n1,-2.1% (inactive),824
Cc1ccc(NC(=O)c2ccco2)c(NC(=O)c2cccs2)c1,4.8% (inactive),684
Nn1c(SCC(=O)Nc2ccc(F)cc2)nnc1-c1cccnc1,55.5% (active),74
CCOC(=O)c1ccccc1NC1c2ccccc2C(=O)N1C1CCN(C(=O)OCC)CC1 (stereo not given),-9.7% (inactive),548
CC(Sc1nc(-c2ccccc2)cc(C(F)(F)F)n1)C(=O)N1CCCC1 (stereo not given),-1.1% (inactive),698
Clc1ccc(Nc2ncnc3c2cnn3-c2ccccc2)cc1,0% (inactive),703
Cc1csc(SCCn2c(N3CCCC3)nc3c2c(=O)[nH]c(=O)n3C)n1,53.9% (active),445
CC(CCc1ccccc1)NCc1ccncc1 (stereo not given),3% (inactive),564
CCCCCSc1nc2c(cnn2-c2ccccc2)c(=O)[nH]1,-4.9% (inactive),241
Cc1ccc2c(c1)CCCN2C(=O)Nc1ccc2c(c1)OCO2,-0.8% (inactive),365
CCc1c(C(=O)N2CCOCC2)csc1C,-3.7% (inactive),295
Cc1c(-n2c(CN3C(=O)c4ccccc4C3=O)nc3ccccc3c2=O)c(=O)n(-c2ccccc2)n1C,-8.4% (inactive),407
Cn1c(=O)[nH]c(=O)c2c1ncn2CCN1CCOCC1,-12.1% (inactive),696
CC1C(=O)C(C)C(c2cccs2)NC1c1cccs1 (stereo not given),-1.4% (inactive),295
CCOC(=O)c1ccc(NS(=O)(=O)c2ccc3c(c2)CCCN3C(C)=O)cc1,0.7% (inactive),684
O=C(Nc1sc2c(c1C(=O)NCc1ccco1)CCCC2)c1ccc2c(c1)OCO2,-10.1% (inactive),563
